From PubChem
IkB sig inh = IkB Signaling | ABC-DLBCL IkBa-CBG/CBR dual luciferase ratio, 4 h; response scale: scaled: untreated 0%, proteasome inhibitor 100% | Potency, µM (titrated, usually from 57.1 µM) | 110,000 compounds, 0.04% hits | AID 445, 2006; active = well fitted curve in the direction sought with a large enough effect in the signal ratio, not every such curve was filed as active; inconclusive = small, poorly fitted or top-dose-only effect, or a change in a side signal; the % refers to the signal ratio;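 note: the direction sought is a rising ratio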
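Luminescence ratio of IκBα-fused green versus native red beetle luciferase in OCI-Ly3 cells, 4 h post-doxycycline with compound; red signal alone, scaled from basal (0%) to zero light (-100%), flagged nonspecific or cytotoxic effects.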
ERK AVP inh = qHTS Assay for Inhibitors of the ERK Signaling Pathway using a Homogeneous Screening Assay; HEK293-V1b, vasopressin-stimulated pERK AlphaScreen; Potency, µM (titrated, usually from 57.5 µM), actives largely listed as inhibitors; 72,000 compounds, 0.99% hits; AID 995, 2007; note: nearly all actives have a fitted effect of over 55% in size
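HEK293 cells stably expressing V1b receptor, seeded overnight in 1% FBS, were treated with compounds for 30 min at 37C, then stimulated 5 min with 25 nM vasopressin; phospho-ERK read by AlphaScreen SureFire after lysis.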
p53ts 32C kill = qHTS Screen for Compounds that Selectively Target Cancer Cells with p53 Mutations: Cytotoxicity of p53ts Cells at the Permissive Temperature; H1299-p53A138V at 32C, ATP luminescence viability, 24 h; Potency, µM (doses to about 46.1 µM), actives largely listed as cytotoxic; 130,000 compounds, 0.93% hits; note: nearly all actives have a fitted effect of over 55% in size
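Viability by ATPlite luminescence after 24 h compound treatment (up to 46 uM) at the permissive 32C. Cells are H1299 carrying p53 A138V. Scale runs from DMSO basal to 100 uM tamoxifen as full kill; AC50 from Hill fits.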
p53ts 39C kill = qHTS Screen for Compounds that Selectively Target Cancer Cells with p53 Mutations: Cytotoxicity of p53ts Cells at the Nonpermissive Temperature | H1299-p53A138V viability at 39C, ATP luminescence, 24 h | Potency, µM (highest dose often 46.1 µM), hits mostly cytotoxic | 130,000 compounds, 1.5% hits | AID 902, 2007; note: nearly all actives have a fitted effect of over 55% in size
Imprint erasure = qHTS Assay for Compounds that Induce Erasure of Genomic Imprints; mouse ES Peg3-LacZ reporter, beta-gal luminescence, 40 h; Potency, µM (series often up to 60.7 µM), hits mostly activators; 110,000 compounds, 0.02% hits; AID 1948, 2009
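Readout: BetaGlo luminescence (5 min, room temp) for LacZ from the normally silent maternal Peg3 allele in female Peg3LacZ-Neo ES cells. Cells 300/well, 40 h, 37C, 5% CO2. Data normalized per plate to negative controls.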
Of the large screens only hits and unclear results are named; the others gave an inactive call; ! = not confirmed by another sample. An excerpt weighted towards active compounds, which were near 2.3% of everything screened. Unless noted, calls come from the whole dose curve; as a rule, active = well fitted curve in the direction sought with a large enough effect; inconclusive = small, poorly fitted or top-dose-only effect, or another doubt; inactive = no such curve, though single readings can be large; an effect the other way counts as inactive or inconclusive.

CS(=O)(=O)c1ccc(Cn2c3c(c4cc(F)cc(F)c42)CCC[C@H]3CC(=O)O)cc1	IkB sig inh inconclusive, ERK AVP inh inconclusive, Imprint erasure inconclusive
COc1ccc(NC(=O)c2ccc(-c3ccc(-c4noc(C)n4)cc3C)cc2)cc1N1CCN(C)CC1	IkB sig inh inconclusive, ERK AVP inh 13µM!, p53ts 32C kill inconclusive, p53ts 39C kill 20µM
O=C(CSc1nc2c([nH]c3ccccc32)c(=O)n1-c1ccc(Cl)cc1)NC1CCCCC1	IkB sig inh inconclusive, p53ts 39C kill 10µM (no result: ERK AVP inh)
CCN(CC)C(C)CN1c2ccccc2Sc2ccccc21 (stereo not drawn)	p53ts 39C kill 25µM (no result: IkB sig inh)
COc1ccc(CNc2nc3c(-c4cccc(C)c4)nnn3c3ccccc23)cc1	IkB sig inh inconclusive, p53ts 39C kill inconclusive (no result: ERK AVP inh)
CC(C)c1ccc(-c2nnn(CCC(=O)O)n2)cc1	IkB sig inh inconclusive, p53ts 32C kill 10µM, p53ts 39C kill inconclusive
COc1cccc(CNC(=O)c2cc3c(=O)n(C)c4ccccc4c3n2C)c1	IkB sig inh inconclusive, p53ts 39C kill 10µM (no result: ERK AVP inh)
COc1ccc(-c2nc3ccccc3s2)cc1O	IkB sig inh inconclusive, ERK AVP inh inconclusive, p53ts 32C kill 5µM, p53ts 39C kill 2.5µM (no result: Imprint erasure)
COc1ccccc1NC(=O)c1cc2ccc(O)cc2o/c1=N\O	IkB sig inh inconclusive, ERK AVP inh 32µM
COc1ccc(NC(=O)c2ccc(-c3nc(CSc4ccccc4)c(C)o3)cc2)cc1OC	p53ts 39C kill inconclusive (no result: ERK AVP inh)
Cc1ccc(O)c(NC(=O)c2noc3c2CCCC3)c1	IkB sig inh inconclusive, p53ts 32C kill inconclusive, p53ts 39C kill inconclusive (no result: ERK AVP inh)
CC(C)(C)c1ccc(S(=O)(=O)/C=C\C#N)cc1	IkB sig inh inconclusive, ERK AVP inh 32µM, p53ts 32C kill 16µM, p53ts 39C kill 20µM
Cc1ccc(-c2csc3ncnc(Sc4nnc(CN5CCCCCC5=O)o4)c23)cc1	IkB sig inh inconclusive, p53ts 32C kill 25µM, p53ts 39C kill inconclusive
CCOc1ccccc1N1CCN(Cc2cccc(OC)c2O)CC1	IkB sig inh inconclusive
CC(C)(C)CC(C)(C)c1cc(O)c(O)c(CN2CCCCC2)c1	none
CC1(C)C=Cc2c(cc3occ(-c4ccc5c(c4)OCO5)c(=O)c3c2O)O1	p53ts 32C kill inconclusive, p53ts 39C kill inconclusive (no result: IkB sig inh)
CCOc1cc(C(=O)CSc2nnc(CNc3ccc(Cl)cc3)o2)ccc1NC(=O)CC	p53ts 32C kill 16µM, p53ts 39C kill 16µM (no result: Imprint erasure)
Cc1ccc(CNC(=O)c2ccc(Cn3c(=O)c4ccccc4n(CC(=O)Nc4ccc(C)cc4C)c3=O)cc2)cc1	IkB sig inh inconclusive, p53ts 39C kill inconclusive (no result: ERK AVP inh)
O=C(N/N=C/c1sc2ccccc2c1O)c1ccccc1	p53ts 39C kill 7.1µM (no result: IkB sig inh, ERK AVP inh, p53ts 32C kill, Imprint erasure)
COc1ccccc1N1CCN(Cc2cc(Br)c(O)c3ncccc23)CC1	IkB sig inh inconclusive, ERK AVP inh inconclusive, p53ts 39C kill 16µM
Cc1nc2c(ccc3nc(NC(=O)c4ccc5c(c4)OCCO5)sc32)s1	IkB sig inh inconclusive, p53ts 32C kill 4µM, p53ts 39C kill 3.2µM
CCc1nnc(NC(=O)CSc2nnc(CNc3ccc(Cl)cc3)o2)s1	IkB sig inh inconclusive
O=C1Oc2ccccc2C(=O)/C1=C\N1C(=O)N/C(=C\c2ccccc2O)C1=O	IkB sig inh inconclusive
O=C(NCc1cccnc1)[C@@H]1[C@@H](C(=O)O)[C@H]2CC[C@@H]1O2	none
Cc1ccc(S(=O)(=O)/C=C\C#N)cc1	IkB sig inh inconclusive, ERK AVP inh 20µM, p53ts 32C kill 13µM, p53ts 39C kill 13µM
[O][C@H]1[C@@H](O)[C@@H](CO)O[C@@H](O[C@@H]2[C@@H]3OC[C@H]2O[C@H](O[C@@H]2[C@@H](O)[C@H](C[C@@H]4[C@@H]5OC[C@H]4O[CH][C@@H]5O)O[C@H](CO)[C@@H]2OS(=O)(=O)O)[C@@H]3OS(=O)(=O)O)[C@@H]1O	none (no result: IkB sig inh, ERK AVP inh, p53ts 32C kill, p53ts 39C kill)
C[C@@H]1CN(CCCn2c3ccccc3c3ccccc32)C[C@H](C)N1	IkB sig inh inconclusive, ERK AVP inh inconclusive, p53ts 39C kill 25µM
CCCC[C@@H]1C[C@H]1C(NC(=O)c1ccccc1)c1ccccc1 (stereo partly drawn)	none (no result: IkB sig inh)
CCCCOc1ccccc1CC1C(=O)Nc2ccc(Br)cc21 (stereo not drawn)	p53ts 32C kill inconclusive, p53ts 39C kill 13µM (no result: ERK AVP inh)
Cc1nc2ccc3nc(NC(=O)c4ccc5c(c4)OCCO5)sc3c2s1	none
CCOCc1cc(CN2CCN(c3ccccc3OC)CC2)c(O)c2ncccc12	p53ts 39C kill 20µM (no result: ERK AVP inh)
N[C@@H](Cc1[nH]nc2ccccc12)C(=O)O	Imprint erasure inconclusive
CN(CC(=O)O)CC(=O)O	none
CN(C)CCCNc1cc(O)c2c(c1O)C(=O)c1ccccc1C2=O	none
COc1ccccc1N1CCN(Cc2cc(COC(C)C)c3cccnc3c2O)CC1	IkB sig inh inconclusive, p53ts 32C kill inconclusive, p53ts 39C kill 2.5µM (no result: ERK AVP inh)
Cn1c(=O)c2[nH]c(CCC(=O)O)nc2n(C)c1=O	none
O=C(c1cccc(C(=O)N2CCN(c3ccccc3F)CC2)c1)N1CCN(c2ccccc2F)CC1	IkB sig inh inconclusive, ERK AVP inh 16µM
COc1ccc(Cl)cc1-c1nc(-c2ccc(NC(=O)c3ccncc3)cc2)no1	none
N=C(c1ccc2ccccc2c1)c1ccccc1Cc1ccccc1	none
O=C(O)c1ccc(/C=N\N=C2c3ccccc3-c3ccccc32)cc1	IkB sig inh inconclusive
CC(C)=CCC/C(C)=C/CO/N=C1/C[C@@H](O)[C@@H](O)[C@@H]2[C@@H]3C(=O)N(C4CCCCC4)C(=O)[C@H]3CC[C@@H]12	none (no result: IkB sig inh, Imprint erasure)
CCOC(=O)CSc1nc2c(c(=O)n1-c1ccc(OC)cc1)SCC2	p53ts 32C kill 1.3µM, p53ts 39C kill 1.3µM (no result: ERK AVP inh)
COc1ccc(CNc2nc3c(-c4cccc(F)c4)nnn3c3ccccc23)cc1	p53ts 32C kill inconclusive, p53ts 39C kill 13µM (no result: ERK AVP inh)
CCCC[C@@H]1C[C@H]1[C@@H](NP(=O)(c1ccccc1)c1ccccc1)c1ccccc1OC	p53ts 32C kill inconclusive, p53ts 39C kill 25µM (no result: IkB sig inh)
CC1(C)CC(=O)C(C(c2cccc(O)c2O)C2C(=O)CC(C)(C)CC2=O)C(=O)C1	none
COc1ccccc1CC(Cc1nc2ccccc2[nH]1)c1nc2ccccc2[nH]1 (stereo not drawn)	ERK AVP inh 32µM, p53ts 32C kill inconclusive, p53ts 39C kill inconclusive (no result: IkB sig inh)
O=C(Nc1ccc([N+](=O)[O-])cc1Cl)c1cc(Cl)ccc1O	IkB sig inh inconclusive, p53ts 32C kill inconclusive, p53ts 39C kill 4µM
CC(C(=O)O)c1ccc(N2Cc3ccccc3C2=O)cc1 (stereo not drawn)	p53ts 32C kill 10µM, p53ts 39C kill 10µM (no result: IkB sig inh)
CC(C)CCNC(=O)c1cccc(Nc2nc3ccccc3n3nnnc23)c1	IkB sig inh inconclusive, p53ts 32C kill inconclusive, p53ts 39C kill 10µM (no result: ERK AVP inh)
COc1ccc(OC)c2[nH]c(=O)c(CCNC(=O)c3cc4ccccc4o3)cc12	IkB sig inh inconclusive, p53ts 32C kill 13µM, p53ts 39C kill inconclusive (no result: ERK AVP inh)
O=C(CSc1nc2ccccc2c(=O)[nH]1)c1ccc(O)c(O)c1	ERK AVP inh 16µM
